# “And” between values parts separate entries of the source, which are not always exact repeats. Identical values can stand only once. Out of some 420,000 compounds screened, about 64,000 (15%) were called active. Inconclusive results (about 27%) are left out. Not all results are given here. A number with no mark means an inactive call. The call rests on the fitted dose curve; in most records, active means well fitted inhibition curve with a large enough effect; inconclusive means small, poorly fitted or top-dose-only effect; inactive means flat fitted curve, though single readings scatter.
# Assay: qHTS for Inhibitors of human tyrosyl-DNA phosphodiesterase 1 (TDP1): qHTS in cells in absence of CPT; further: nearly all actives have a fitted effect of over 55% in size
# Details: DT40 Tdp1-/- hTDP1 cells, no CPT, ATP luminescence, 48 h; activity change, negative = growth inhibition: at 46.2 µM (top of the series)
# Summary of the method: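 A cellular qHTS used chicken DT40 cells lacking endogenous Tdp1 but carrying stably transfected human TDP1. Compounds were applied without camptothecin, and cell growth kinetics were judged by ATP-dependent luminescence after ≥48 hr.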
# On the % scale 0 is the no-effect control and ±100 the full control effect; potency means the concentration at half of the fitted maximal effect.
SMILES,"activity change, negative = growth inhibition [%]",Potency
CCCCCn1c(=O)[nH]c2cc(C(=O)Nc3cc(C)cc(C)c3)ccc2c1=O,–,4.61 µM (active)
COCCn1c(=O)c(-c2cccs2)nc2cnc(N3CCN(C)CC3)nc21,-22.9,–
Cc1cc2nc(-c3ccco3)c(Cc3cccc(F)c3)n2c(C)c1Br,–,16.4 µM (active)
NC(=O)Cn1c(=O)oc2ccccc21,-3.28,–
COc1ccccc1N1CCN(CCN2C(=O)c3ccccc3C(C)(C)C2=O)CC1,–,26.6 µM (active) and 23.1 µM (active)
O=C(Nc1nncs1)c1ccccc1NS(=O)(=O)c1cccs1,-5,–
CC1CC1C(=O)OCC(=O)c1c(N)n(C)c(=O)n(C)c1=O (stereo not drawn),8.67,–
COc1ccc(CCNC(=O)CCCCn2c(=O)c3ccccc3n(Cc3ccccc3)c2=O)cc1OC,–,20.6 µM (active)
CCSc1nc2sc3c(c2c(=O)n1-c1ccc(C)cc1)CCN(C)C3,–,7.31 µM (active)
Cc1ccc(N2C(=O)C(CC(=O)Nc3cccc(F)c3)N(CCc3ccncc3)C2=O)cc1 (stereo not drawn),-19.1,–
O=C(CC1N=C2c3ccccc3N=C(SCc3ccccc3Cl)N2C1=O)NCc1ccco1 (stereo not drawn),-26.3,–
Cc1cn(C2CC(O)C(CO)O2)c(=O)n(CCCc2ccccc2)c1=O (stereo not drawn),-14.7,–
COC(=O)C1CCCCN1C(=O)c1ccc(OC2CCN(C(C)=O)CC2)c(OC)c1 (stereo not drawn),-10.1,–
O=C(COc1ccc(S(=O)(=O)N2CCCC2)cc1[N+](=O)[O-])N1CCCCC1,-19.5,–
CC1CCCCC1NC(=O)CSc1nnc(-c2ccncc2)n1CCCN(C)C (stereo not drawn),-2.07,–
Cc1ccc2nc(/C(C#N)=C\c3ccc(OC(=O)c4cccs4)cc3)[nH]c2c1,–,6.51 µM (active)
CCN(CC(=O)Nc1c(F)cccc1F)C(=O)c1cnc(C)cn1,2.58,–
COCC1CCCCN1C(=O)c1cc(COc2ccc(C)c(C)c2)on1 (stereo not drawn),–,20.6 µM (active)
CC(C)C(=O)Nc1c2c(nn1-c1ccccc1)CSC2,4.86,–
COc1ccc(C2CC(c3cccs3)=NN2C(=O)CSc2nncs2)cc1OC (stereo not drawn),-23.6,–
CCOc1ccc(NC(=O)N(CCC(C)C)C(C)c2ccco2)cc1 (stereo not drawn),–,20.6 µM (active)
Cc1cc(C)nc(SCc2cn3c(C)cc(C)nc3n2)n1,-8.17,–

SMILES,"activity change, negative = growth inhibition [%]",Potency
COc1ccc(C(=O)CN(C(=O)c2ccc(Cl)cc2)N2C(=O)c3ccccc3C2=O)cc1,-5.29,–
Nc1ccc(Oc2ccc(Cl)cc2)cc1,-10.6,–
CC(=O)NS(=O)(=O)c1ccc(NC(=S)NC(=O)C(C)(C)C)cc1,-2.91,–
O=C(COc1ccccc1)N1CCc2ccccc2C1,-23,–
O=C(CSc1ccccc1)Nc1nnc(/C=C/c2ccccc2)s1,-20.1,–
Cc1cc(NC(=O)OC(C)C)ccc1-c1ccc(NC(=O)OC(C)C)cc1C,-2.37,–
CCCCCn1nnnc1-c1nc2cc3ccccc3cc2[nH]c1=O,–,2.59 µM (active)
O=C(c1ccc(O)cc1)c1ccc(C(=O)O)c(C(=O)O)c1,5.6,–
COc1cc(OC)cc(/C(N)=N/O)c1,0.324,–
COc1ccc(CCc2nc(-c3cccs3)no2)cc1,-14.4,–
CCCCCC(=O)Nc1ccc(S(=O)(=O)Nc2ccc(Cl)nn2)cc1,-0.978,–
CC(C)(O)C#Cc1ccc(CNC[C@H]2O[C@@H](n3cnc4c(=O)[nH]c(N)nc43)[C@H](O)[C@@H]2O)s1,2.14,–
O=C1CCN(Cc2ccc([N+](=O)[O-])cc2)CCN1[C@H](CO)Cc1ccccc1,-29.7,–
Cc1ccc(N2C(=O)C3C4C=CC(CC4)C3C2=O)cc1Cl (stereo not drawn),-6.19,–
CCCN=C1N(C)C[C@@H]2[C@@H]3C(=O)N(Cc4ccccc4)C(=O)[C@@H]3[C@](C)(C(=O)OC)N12,2.25,–
N#CCCn1cnc2ccccc21,-13.7,–
Cc1ccc(N(Cc2ccc(C(=O)Nc3ccccc3C(=O)NCc3ccco3)cc2)S(C)(=O)=O)cc1C,–,18.4 µM (active)
CCCCCCCCCCOC(=O)Cn1c(COc2cccc(OC)c2)[n+](C)c2ccccc21,–,2.31 µM (active)
Cc1ccc2oc(C(=O)Nc3ccc(S(=O)(=O)N4CCCCCC4)cc3)cc(=O)c2c1,-20,–
COc1cccc(CNC(=O)CCc2nc(-c3ccc(C)cc3)no2)c1,-22.7,–
NC(=O)c1oc2ccccc2c1NC(=O)Cc1ccccc1,-18.1,–
O=C(O)CC12CC3CC(C1)CC(n1ncc(NCc4ccc(F)cc4)c(Cl)c1=O)(C3)C2,4.29,–

SMILES,"activity change, negative = growth inhibition [%]",Potency
CN1CCN(C(=O)c2ccccc2NC(=O)COc2ccccc2Cl)CC1,-5.01,–
O=C(Nc1nnc(CCc2ccccc2)s1)C1CCCO1 (stereo not drawn),-8.27,–
COc1ccc(C)cc1S(=O)(=O)N1CCN(S(=O)(=O)c2cc(C(=O)O)ccc2C)CC1,4.86,–
CCSc1ccccc1C(=O)Nc1ccc2c(c1)OCO2,-6.47,–
c1csc(-c2nc(-c3ccncc3)no2)c1,-17.5,–
CC(C)CC(CCc1ccccc1)OS(N)(=O)=O (stereo not drawn),-1.83,–
COC(=O)C1=C[C@@H](C(=O)OC)[C@@H]2C3=C(C(=O)[C@]2(C)NC(=O)c2ccccc2)[C@H](C)n2c(=O)n(C)c(=O)n2[C@@H]3C1,9.24,–
CCOc1ccc(NC(=O)CCS(=O)(=O)c2cccc3nsnc23)cc1,-15.8,–
CC(C)C(=O)NC(=S)Nc1ccccc1F,-0.205,–
CCCN1CNC(=S)N(CCc2ccccc2)C1,-27.4,–
CCCCc1nc2ccccc2c(NC(=O)CN2CCN(C)CC2)c1CCC,-12.6,–
Cc1ccc(C)c(NC(=O)C2CCCN(S(=O)(=O)c3cn(C)cn3)C2)c1 (stereo not drawn),-3.78,–
CSCCC(NC(=O)C1CCC(C)CC1)C(=O)NCc1ccco1 (stereo not drawn),-3.03,–
CCOc1ccc2[nH]c(=O)c(CN(CCCO)S(=O)(=O)c3ccc(F)cc3)cc2c1,–,16.4 µM (active)
O=C(O)COc1ccc(/C=N/O)cc1Br,-14.4,–
COCCNC(=S)N1CCC(NC(=O)C23CC4CC(CC(C4)C2)C3)CC1,-11.4,–
Nc1ccc(C(=O)Nc2ccccc2N)cc1,–,2.37 µM (active) and 3.26 µM (active)
CC1(OC(=O)C2CCCC2)C(=O)C=C2C=C(c3ccc(C#N)cc3)OC=C2C1=O (stereo not drawn),1.66,–
COc1ccc(CNC(=O)Cn2nnc(-c3ccccc3F)n2)cc1,-18.4,–
COc1ccc(C(=O)OCC(=O)Nc2cccc(C(C)=O)c2)cc1OC,-22,–
O=C(COCc1cc(-c2ccc3c(c2)OCO3)on1)N1CCN(c2cccc(Cl)c2)CC1,-1.5,–
CCOc1cc(/C=N/NC(=O)c2cccc(S(=O)(=O)N3CCOCC3)c2)ccc1OCC(=O)N(C)C,-4.34,–

SMILES,"activity change, negative = growth inhibition [%]",Potency
NC(=O)COc1ccc2c3c(c(=O)oc2c1)CCCCC3,-16.1,–
CC(C)c1ccc(NC(=O)c2ccc3c(O)c(S(=O)(=O)c4ccccc4)c(=O)[nH]c3c2)cc1,-26.3,–
CC(C)CN(C(=O)CN1CCN(S(=O)(=O)c2ccccc2)CC1)c1c(N)n(CC(C)C)c(=O)[nH]c1=O,8.28,–
COc1cc(Cl)c(S(=O)(=O)N2CCN(Cc3ccc4c(c3)OCO4)CC2)cc1Cl,-6.7,–
Cc1csc(NC(=O)Nc2ccccc2[N+](=O)[O-])n1,-20.3,–
Cn1cccc1-c1nc2ccccc2n1C,6.86,–
Cc1ccc(NC(=O)CSc2nc3ccccc3c3nc(CCn4cncc4C)nn23)cc1F,–,20.6 µM (active)
Cc1cc(NC(=O)CCC(=O)N(CC(=O)NC2CCCC2)c2ccc(F)cc2)no1,3.57,–
COC(=O)c1c(C(=O)OC)c2n(c1C)CCS2,-16.7,–
COc1ccc(C(=O)NC2CCCc3c2cnn3-c2cccc(C)c2C)c(OC)n1 (stereo not drawn),–,8.2 µM (active)
O=C(NCCCn1ccnc1)Nc1ccc(Cl)cc1Cl,-10.9,–
CCOC(=O)C(Sc1ncc(C#N)c(N)n1)C(C)C (stereo not drawn),-16.3,–
CCOC(=O)c1c(C)[nH]c(C(=O)NCCN2CCOCC2)c1C,14.9,–
CC(C)(C)Cc1c(C2CCCCC2)nc2ccc(Br)cn12,-19.5,–
Cc1noc(/C=C/c2ccco2)c1S(=O)(=O)N1CCC(C(=O)Nc2ccc(Cl)cn2)CC1,–,18.4 µM (active)
CC(C)(C)C(=O)N1CCC[C@@]1(CO)C(=O)O,-3.05,–
Cc1cc(C)n2nc(C(=O)Oc3ccc4c(c3)OCO4)nc2n1,-23.2,–
O=C(CN1CCN(S(=O)(=O)c2ccc(Cl)s2)CC1)NCc1ccc(Cl)cc1,-29,–
CCOC(=O)c1cnc2[nH]c3ccccc3n2c1=O,-6.89,–
O=C(CCc1ccccc1)NNc1ccc(F)cc1,-26.9,–
COCCN1CCn2c(nc3cc(NS(C)(=O)=O)ccc32)C1,2.37,–
Cn1ncc([N+](=O)[O-])c1C(=O)Nc1cc(Cl)ccc1Cl,-5.68,–

SMILES,"activity change, negative = growth inhibition [%]",Potency
CN(Cc1ccccc1)C(=O)c1ccc(NC2=NC3CS(=O)(=O)CC3S2)cc1 (stereo not drawn),-0.188,–
COc1ccc(Cn2c(=O)[nH]c3cc(C(=O)N4CCN(C(=O)c5ccco5)CC4)ccc3c2=O)cc1,–,11.2 µM (active)
CCOC(=O)N1CCN(C(=O)c2cc3c(-c4ccc(Cl)cc4)nn(C)c3s2)CC1,–,11.6 µM (active)
NC(=O)C1CCN(C(=O)c2cccc(NC(=O)c3nsc4ccccc34)c2)CC1,–,16.4 µM (active)
COc1ccc([N+](=O)[O-])cc1N(CC(O)CN(CC(C)C)CC(C)C)S(=O)(=O)c1ccc(C)cc1 (stereo not drawn),–,23.1 µM (active)
CC(=O)N(CN1C(=O)C2CC=CCC2C1=O)c1cccc(Cl)c1 (stereo not drawn),-26.5,–
O=C(NN=C1CCC(=NNC(=O)c2cccnc2)CC1)c1cccnc1,15,–
OCC[C@H]1C[C@H](O)[C@@H](O)[C@]2(CCCCO2)O1,-6.13,–
CC(=O)OCC1(O)CC23CCC4c5ccoc5CCC4(C)C2CCC1C3 (stereo not drawn),–,14.6 µM (active)
S=C(Nc1cccc(Cl)c1)Nc1ccc2c(c1)OCCO2,-15.8,–
C#CCOCCOCCOCCNc1nc(N2CCN(C(=O)[C@H](CCCN=C(N)N)n3cc(C(N)[C@@H](C)CC)nn3)CC2)nc(N2CCN(C(=O)[C@H](CO)n3cc([C@@H](N)C(C)C)nn3)CC2)n1 (stereo partly drawn),-2.88,–
CC1=NNC(=O)C1CCC(=O)N/N=C(\C)c1ccc(Cl)cc1 (stereo not drawn),-2.58,–
S=C(Nc1ccc(Br)cc1Cl)NC1CCN(Cc2ccccc2)CC1,–,7.31 µM (active)
Cc1cccc(NC(=O)Nc2cccc(Oc3c(F)c(F)c(F)c(F)c3F)c2)c1,–,18.4 µM (active)
CC(C)Cc1nnc(N)s1,-14.3,–
Cc1ccc(CC2CC(=O)N(c3ccc4c(c3)OCCO4)C2=O)cc1 (stereo not drawn),-5.08,–
COc1ccc(C2=NN(C(=O)c3ccccc3C(=O)O)C(c3ccccc3O)C2)cc1 (stereo not drawn),-19.5,–
O=C1CCC/C(=N\NC(=O)NC2CCCCC2)C1,-5.53,–
COc1cc(OC)cc(C(=O)Nc2nnc(SCC(=O)NCC3CCCO3)s2)c1 (stereo not drawn),5.33,–
Cc1ccc(NC(=S)N2CCN(c3ncccn3)CC2)cc1C,-16.6,–

# — PubChem BioAssay AID686978 (National Center for Advancing Translational Sciences (NCATS), 2013)
